Laboratory results reported in the supplement of paper PMC8975748.
Structures can show the parent of a compound that is named as a salt.

Tested on: Saccharomyces cerevisiae BY4741 SeMeCo community
Experiment: z-score of subpopulation abundance vs DMSO median, subpopulation auxotrophic for L; higher = larger share of this subpopulation than in DMSO controls
Conditions: 10 µM; 24 h; SM minimal medium; subpopulation (auxotrophy): L
Outline: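 Subpopulation abundance was reported as a z-score against the median of vehicle wells. The Saccharomyces cerevisiae BY4741 community, carrying four plasmids that each restored one auxotrophy and encoded a distinct fluorescent protein, was grown 24 h in minimal SM medium in 384-well plates holding library drugs at 10 µM final. Cells were paraformaldehyde-fixed and imaged by automated confocal microscopy, with single-auxotroph fluorescent strains used for thresholds and autofluorescence correction.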

SMILES	z-score of subpopulation abundance
COc1cc(O)c(C(=O)Nc2nc(C(=O)NCCN(C(C)C)C(C)C)cs2)cc1OC [Acotiamide hydrochloride]	-0.26
Cc1onc(-c2c(F)cccc2Cl)c1C(=O)N[C@@H]1C(=O)N2[C@@H]1SC(C)(C)[C@@H]2C(=O)O [Flucloxacillin sodium]	-0.25
Cc1ncc([N+](=O)[O-])n1CC(O)CCl (stereo not given) [Ornidazole]	0
OC(CCCN1CCCCC1)(c1ccccc1)c1ccccc1 [Diphenidol HCl]	-0.41
Cc1ccccc1OCC(O)CO (stereo not given) [Mephenesin]	0.09
CC(C)c1c(C(=O)Nc2ccccc2)c(-c2ccccc2)c(-c2ccc(F)cc2)n1CC[C@@H](O)C[C@@H](O)CC(=O)O [Atorvastatin Calcium]	0.91
C[C@@H](O)[C@H]1C(=O)N2C(C(=O)[O-])=C(SC3Cn4cnc[n+]4C3)[C@H](C)[C@H]12 (stereo not given in full) [Biapenem]	-0.66
CO/N=C(\C(=O)N[C@@H]1C(=O)N2C(C(=O)OC(C)OC(C)=O)=C(COC(N)=O)CS[C@H]12)c1ccco1 (stereo not given in full) [Cefuroxime axetil]	-0.95
Cc1cc(=O)n(-c2ccccc2)n1C [Antipyrine]	-0.59
Oc1c(Cl)cc(Cl)c2cccnc12 [Chloroxine]	-0.75
CC1(C)CC[C@]2(C(=O)O)CC[C@]3(C)C(=CC[C@@H]4[C@@]5(C)CC[C@H](O)C(C)(C)[C@@H]5CC[C@]43C)[C@@H]2C1 [Oleanolic Acid]	-0.03
CCOC(=O)C1=C(C)NC(C)=C(C(=O)OC)C1c1cccc(Cl)c1Cl (stereo not given) [Felodipine]	1.68
O=C1CCc2cc(OCCCCc3nnnn3C3CCCCC3)ccc2N1 [Cilostazol]	0.75
Cc1nnc(SCC2=C(C(=O)O)N3C(=O)[C@@H](NC(=O)Cn4cc(Cl)c(=O)c(Cl)c4)[C@H]3SC2)s1 [Cefazedone]	-0.83
CS(=O)(=O)c1ccc([C@@H](O)[C@@H](CO)NC(=O)C(Cl)Cl)cc1 [Thiamphenicol]	0.13
O=C(O)CCNC(=O)c1ccccc1 [Betamipron]	-1.22
O=c1cc(-c2ccc(O)c(O)c2)oc2cc(O)cc(O)c12 [Luteolin]	1.23
CN1C[C@@H]2C[C@H]1CN2c1cc2c(cc1F)c(=O)c(C(=O)O)cn2C1CC1 [Danofloxacin Mesylate]	-0.69
CC(=O)Oc1ccccc1C(=O)O [Aspirin]	-0.15
Cc1noc(NS(=O)(=O)c2ccc(N)cc2)c1C [Sulfisoxazole]	0.65

SMILES	z-score of subpopulation abundance
O=C(NCCO[N+](=O)[O-])c1cccnc1 [Nicorandil]	0.07
O=C1C(CC[S+]([O-])c2ccccc2)C(=O)N(c2ccccc2)N1c1ccccc1 (racemic) [(+/-)-Sulfinpyrazone]	-0.72
CCCCCCCCCC(=O)N[C@@H](Cc1c[nH]c2ccccc12)C(=O)N[C@H](CC(N)=O)C(=O)N[C@@H](CC(=O)O)C(=O)N[C@@H]1C(=O)NCC(=O)N[C@@H](CCCN)C(=O)N[C@@H](CC(=O)O)C(=O)N[C@H](C)C(=O)N[C@@H](CC(=O)O)C(=O)NCC(=O)N[C@H](CO)C(=O)N[C@@H]([C@H](C)CC(=O)O)C(=O)N[C@@H](CC(=O)c2ccccc2N)C(=O)O[C@@H]1C [Daptomycin]	0.51
CCn1cc(C(=O)O)c(=O)c2cc(F)c(N3CCN(C)CC3)cc21 [Pefloxacin Mesylate]	-0.33
OCc1ccc(Cl)cc1Cl [2,4-dichlorobenzyl alcohol]	0.8
CN(C)CCC=C1c2ccccc2CCc2ccccc21 [Amitriptyline HCl]	-0.56
COc1ccccc1OCC(O)CN1CCN(CC(=O)Nc2c(C)cccc2C)CC1 (stereo not given) [Ranolazine]	0.18
COc1cc(C(C)=O)ccc1OCCCN1CCC(c2noc3cc(F)ccc23)CC1 [Iloperidone]	0.2
Cc1ccc(Sc2ccccc2N2CCNCC2)c(C)c1	-0.27
Nc1ccc(S(=O)(=O)Nc2ccccn2)cc1 [Sulfapyridine]	-0.23
CN1CC(=O)N2[C@H](c3ccc4c(c3)OCO4)c3[nH]c4ccccc4c3C[C@@H]2C1=O [Tadalafil]	1.85
CCOC(=O)C1=C[C@@H](OC(CC)CC)[C@H](NC(C)=O)[C@@H](N)C1 [Oseltamivir Phosphate]	0.45
O=C(c1ccc(OCCN2CCCCC2)cc1)c1c(-c2ccc(O)cc2)sc2cc(O)ccc12 [Raloxifene HCl]	1.28
N#CC(c1ccc(Cl)cc1)c1c(Cl)cc(-n2ncc(=O)[nH]c2=O)cc1Cl (stereo not given) [Diclazuril]	-0.07
O=C1NCC2(CCN(CCc3ccccc3)CC2)O1 [Fenspiride HCl]	-0.18
CCCN[C@H]1CCc2nc(N)sc2C1 [Pramipexole dihydrochloride]	-0.42
O=C(O)c1ccccc1O [Salicylic acid]	-0.26
CCCOc1ccc(C(=O)OCCN(CC)CC)cc1N [Proparacaine HCl]	0.26
CCOc1ccc2ccccc2c1C(=O)N[C@@H]1C(=O)N2[C@@H]1SC(C)(C)[C@@H]2C(=O)O [Nafcillin Sodium]	0.95
CC(C)(O/N=C(\C(=O)N[C@@H]1C(=O)N2C(C(=O)[O-])=C(C[n+]3ccccc3)CS[C@H]12)c1csc(N)n1)C(=O)O [Ceftazidime]	-0.23
